Experimental data published in PubChem BioAssay AID489008 (National Center for Advancing Translational Sciences (NCATS), 2010).
Records with an inconclusive call do not appear. Calls of active or inactive are those of the source. Calls come from the whole dose curve; as a rule, active = well fitted inhibition curve with a large enough effect; inconclusive = small, poorly fitted or top-dose-only effect; inactive = flat fitted curve, though single readings scatter.

Molecular target: Ferritin light chain (Equus caballus) (UniProt P02791)
Sequence (P02791 2-175 limits assumed): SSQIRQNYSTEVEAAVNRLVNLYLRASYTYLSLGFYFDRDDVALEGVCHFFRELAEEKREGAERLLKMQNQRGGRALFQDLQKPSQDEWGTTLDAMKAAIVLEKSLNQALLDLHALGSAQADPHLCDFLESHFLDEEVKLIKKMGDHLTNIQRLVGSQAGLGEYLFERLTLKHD
Assay: Confirmation Assay for Identification of Novel General Anesthetics; note: nearly all actives have a fitted effect of over 40% in size
Settings: apoferritin 1-aminoanthracene fluorescence displacement
In short: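 Competitive displacement of profluorescent 1-aminoanthracene from 10 uM horse-spleen apoferritin in 50% saturated 1-AMA/PBS; 10 min RT, fluorescence Ex 380/Em 535. Normalized to free 1-AMA and complex; four-parameter Hill fit.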
Potency is the fitted concentration of half-maximal effect.

Potency, active:
CC(=O)Nc1ncc(Cc2cc(Cl)ccc2Cl)s1 15.8 µM
Cc1ccc(NC(=O)c2ccccc2)cc1OC(=O)c1ccccc1 28.2 µM
ON1C(c2ccc(Cl)cc2Cl)N(O)[C@H]2CCCC[C@H]21 (some centres undefined) 7.94 µM
O=C(NC1CCCCCC1)c1nnc(Cc2ccc(Cl)cc2)o1 15.8 µM
NC(=O)COC(=O)CC12CC3CC(CC(Br)(C3)C1)C2 17.8 µM
Cc1cc(C)cc(OCc2nnc(SCC(=O)OC(C)C)o2)c1 12.6 µM
Nc1nnc(COc2cccc(C(F)(F)F)c2)s1 15.8 µM
CC1CCCC(NC(=O)COC(=O)CCc2ccccc2)C1C (centres undefined) 25.1 µM
c1cc2c(cc1NC1CCCCCC1)OCO2 8.91 µM
COc1ccc(/C=N/NC(=O)CC(=O)NC2CCCCC2)cc1 6.31 µM
COc1cccc(NC(=O)Nc2nc(SC(C)(C)C)ns2)c1 10 µM
COc1ccccc1CC(=O)Nc1cc(Cl)ccc1O 17.8 µM
O=S(=O)(Nc1cnc2ccccc2c1)N1CCCCCC1 28.2 µM
O=C(CNC(=O)c1ccco1)OCC(=O)c1ccc2c(c1)CCCC2 31.6 µM
Cc1ccccc1Nc1nc2ccccc2s1 14.1 µM
C/C(=N\Nc1ccc(F)cc1F)c1cccs1 11.2 µM
O=C(CN1CCCC1)Nc1ccc(OCc2ccccc2)cc1 15.8 µM
O=C1CCCc2ccccc2N1Cc1ccccc1Cl 15.8 µM
COc1ccc(OCCC(=O)NCC23CC4CC(CC(C4)C2)C3)cc1 6.31 µM
